The values that follow are results of earlier work, collected in PubChem BioAssay AID977611.

Out of some 3,900 compounds screened, about 3,900 (100%) were called active. The limit is not given here; nearly all actives have Kd up to about 4200 µM. So high a share suggests a set chosen from earlier hits. The list shows a part of the results. Starred links: 1 amine or outer side, 2 acyl side, 3 side chain; linkers in the order of their positions; H or OH if unused. Positions of bridges follow the written chain, without caps; N, C: chain ends. Non-standard residues stand in square brackets, D forms with d. Square brackets hold non-standard residues; d marks the D form. Residues, ends and D or L forms follow the SMILES beside them. Peptide text beside a SMILES is read from it. Thr(P(OH)3+) = C[C@@H](O[P+](O)(O)O)[C@H](N)C(=O)O; X1 = C[C@](CCCCCC=[*:3])(N[*:1])C(=O)[*:2]; X2 = C[C@@](CCCCC=[*:3])(N[*:1])C(=O)[*:2]; Orn(CH(NH2)2) = NC(N)NCCC[C@H](N)C(=O)O; R8 = C=CCCCCCC[C@@](C)(N)C(=O)O; S5 = C=CCCC[C@](C)(N)C(=O)O; Abu = CC[C@H](N)C(=O)O

The data set can be described thus: PubChem AID 977611. To be noted: PDB protein-ligand complexes, literature Kd.

Broadly, the Kd is the free concentration of one partner at which half of the binding sites on the other are occupied at equilibrium, for simple one-to-one binding. Consider H-LAPPKPPLPE-OH, for which the Kd (protein: The second SH3 domain from CAP/Ponsin, SH3b, PDB entry 4ln2) is 248 µM (active). Consider `CC(C)C[C@H](NC(=O)[C@@H]1CCCN1C(=O)[C@@H]1CCCN1C(=O)[C@H](CC(C)C)NC(=O)[C@@H]1CCCN1C(=O)[C@H](CCCNC(N)N)NC(=O)[C@@H](N)CCCCN)C(=O)N1CCC[C@H]1C(=O)N[C@@H](CO)C(=O)O` (H-K[Orn(CH(NH2)2)]PLPPLPS-OH), for which the dissociation constant Kd (protein: phosphatidylinositol 3-kinase (PI3K) SH3 domain, PDB entry 3i5r) was 40 µM (active).

On to H-APPPRPPPPE-OH, for which the Kd (protein: The first SH3 domain from CAP/Ponsin, SH3a, PDB entry 4lnp) was 214 µM (active). For the molecule `CC(C)CCCCCCC(=O)N[C@H]1[C@H](Oc2c3cc4cc2Oc2ccc(cc2Cl)C[C@H]2NC(=O)[C@H](N)c5ccc(O)c(c5)Oc5cc(O)cc(c5)[C@H](NC2=O)C(=O)N[C@H]4C(=O)N[C@H]2C(=O)N[C@H](C(=O)N[C@H](C(=O)O)c4cc(O)cc(O)c4-c4cc2ccc4O)[C@H](O)c2ccc(cc2)O3)O[C@H](CO)[C@@H](O)[C@@H]1O`, the dissociation constant Kd (protein: Maltose-binding periplasmic protein, C-terminal fused by Cys-Lys-D-Ala-D-Ala, PDB entry 3vfj) was 0.091 µM (active). As for H-SYGHLSIG-OH, the Kd (protein: MALTOSE-BINDING PERIPLASMIC PROTEIN, SUPPRESSOR OF FUSED HOMOLOG (W61D, L62S, G63F, P453A, K457A mutation), PDB entry 4blb) was 4.47 µM (active). With H-GSYGHLSIGT-OH, under “protein: Sufu, PDB entry 4kmd”, the Kd was 3.86 µM (active).

Regarding `OS(O)(O)CCNC1CCCCC1`, the equilibrium dissociation constant (Kd) (protein: Interleukin-13 receptor subunit alpha-1, PDB entry 4hwb) is 0.00057 µM (active). Consider `C[C@H](N)C(=O)N[C@@H](CCCNC(N)N)C(=O)N[C@H](C(=O)N[C@@H](CCCC[N+](C)(C)C)C(=O)N[C@@H](CCC(N)=O)C(=O)N[C@H](C(=O)N[C@@H](C)C(=O)N[C@@H](CCCNC(N)N)C(=O)N[C@@H](CCCCN)C(=O)N[C@@H](CO)C(=O)N[C@H](C(=O)NCC(=O)NCC(=O)N[C@@H](CCCCN)C(=O)N[C@@H](C)C(=O)O)[C@@H](C)O)[C@@H](C)O)[C@@H](C)O`, for which the equilibrium dissociation constant (Kd) (protein: bromodomain PHD finger transcription factor, PDB entry 2fuu) was 2.7 µM (active). In the case of `CC(=O)NCCCC[C@H](NC(=O)[C@H](CCCNC(N)N)NC(=O)[C@H](C)NC(=O)[C@@H](NC(=O)[C@H](CCC(N)=O)NC(=O)[C@H](CCCCN)NC(=O)[C@@H](NC(=O)[C@H](CCCNC(N)N)NC(=O)[C@H](C)N)[C@@H](C)O)[C@@H](C)O)C(=O)N[C@@H](CO)C(=O)N[C@H](C(=O)NCC(=O)NCC(=O)N[C@@H](CCCCN)C(=O)N[C@@H](C)C(=O)O)[C@@H](C)O`, the dissociation constant Kd (protein: Histone acetyltransferase PCAF, PDB entry 2rnw) is 1050 µM (active).

Consider `O=C(O)c1ccc2cc[nH]c2c1`, for which, under “protein: Protease (Q7K, L33I, L63I, C67A, C95A mutation), PDB entry 4ej8”, the Kd is 4.1 µM (active). As to `CSCC[C@H](NC(=O)[C@H](C)N)C(=O)N[C@@H](CCCCN)C(=O)N[C@@H](CCCNC(N)N)C(=O)N[C@@H](Cc1cnc[nH]1)C(=O)NCC(=O)N[C@@H](CC(C)C)C(=O)N[C@@H](CC(=O)O)C(=O)N[C@@H](CC(N)=O)C(=O)N[C@@H](Cc1ccc(O)cc1)C(=O)N[C@@H](CCCNC(N)N)C(=O)NCC(=O)N[C@@H](Cc1ccc(O)cc1)C(=O)N[C@@H](CO)C(=O)O` (H-AMK[Orn(CH(NH2)2)]HGLDNY[Orn(CH(NH2)2)]GYS-OH), the Kd (protein: I-Ag7, PDB entry 1f3j) is 6 µM (active). Turning to H-AHGMLKLYYGLS-OH, the Kd (protein: Syntaxin-6, PDB entry 4j2c) was 5.6 µM (active).

For `CC(=O)N[C@H](C(=O)N[C@@H](CO)C(=O)N[C@@H](Cc1ccccc1)C(=O)N[C@]1(C)CCCCCC/C=C/CCC[C@@](C)(C(N)=O)NC(=O)[C@H](CC(C)C)NC(=O)[C@H](CC(C)C)NC(=O)[C@H](Cc2ccc(O)cc2)NC(=O)[C@H](Cc2c[nH]c3ccccc23)NC(=O)[C@H](Cc2ccc(O)cc2)NC(=O)[C@H](CCC(=O)O)NC1=O)[C@@H](C)O` (Ac-TSF[R8]EYWYLL[S5]-NH2; staple (E) 4-11), where the note is “protein: E3 UBIQUITIN-PROTEIN LIGASE MDM2-M62A, PDB entry 4umn”, the Kd is 0.0631 µM (active).

For `CC[C@H](N)C(=O)N[C@H](C(=O)N[C@@H](Cc1ccccc1)C(=O)N[C@]1(C)CCCCC/C=C/CCCC[C@@](C)(C(=O)N[C@@H](CCC(N)=O)C(=O)N[C@@H](CC(N)=O)C(=O)O)NC(=O)[C@H](CC(C)C)NC(=O)[C@H](CC(C)C)NC(=O)[C@H](CCCNC(N)N)NC(=O)[C@H](Cc2c[nH]c3ccccc23)NC(=O)[C@H](CC(C)C)NC(=O)[C@H](CC(N)=O)NC1=O)[C@@H](C)O` (H-[Abu]TF[X1]NLW[Orn(CH(NH2)2)]LL[X2]QN-OH; staple (E) 4-11), the Kd (protein: E3 ubiquitin-protein ligase Mdm2, PDB entry 3v3b) was 0.055 µM (active). For `CC(C)C[C@H](NC(=O)[C@]1(C)CCC/C=C\CCC[C@](C)(NC(=O)[C@H](CCCNC(N)N)NC(=O)[C@H](CO)NC(=O)[C@H](Cc2ccc(O)cc2)NC(=O)[C@H](CCCNC(N)N)NC(=O)[C@H](CCCCN)NC(=O)[C@@H](N)CCCCN)C(=O)N[C@@H](CCC(N)=O)C(=O)N[C@@H](CC(C)C)C(=O)N[C@@H](CC(C)C)C(=O)N1)C(N)=O`, the dissociation constant (Kd) (protein: EUKARYOTIC TRANSLATION INITIATION FACTOR 4E, PDB entry 4bea) was 0.005 µM (active). Regarding `COc1cc(-c2ccc3ncc(-c4cccc([C@@H](O)NCCN(C)C)c4)n3n2)ccc1O`, the dissociation constant (Kd) (protein: Death-associated protein kinase 1 DAPK1, PDB entry 4txc) is 0.24 µM (active). For the molecule `CC(C)[C@H](NC(=O)[C@H](CCCCN)NC(=O)[C@H](CCCNC(N)N)NC(=O)[C@H](CCCCN)NC(=O)[C@H](CCCCN)NC(=O)[C@H](CCCCN)NC(=O)[C@@H]1CCCN1C(=O)[C@@H]1CCCN1C(=O)[C@H](CO)NC(=O)CN)C(=O)NCC(=O)O` (H-GSPPKKK[Orn(CH(NH2)2)]KVG-OH), where the note is “protein: IMPORTIN SUBUNIT ALPHA-1A, PDB entry 4b8o”, the Kd is 0.004 µM (active).

As for `CC(C)[C@H](NC(=O)[C@H](C)NC(=O)[C@@H](NC(=O)[C@@H](N)CCCCN)C(C)C)C(=O)N[C@H](C(=O)N[C@@H](CCCNC(N)N)C(=O)N[C@H](C(=O)N1CCC[C@H]1C(=O)N1CCC[C@H]1C(=O)N[C@@H](CCCCN)C(=O)O)[C@@H](C)O[P+](O)(O)O)C(C)C` (H-KVAVV[Orn(CH(NH2)2)][Thr(P(OH)3+)]PPK-OH), the Kd (protein: anti-ptau heavy chain and anti-ptau light chain, PDB entry 4glr) was 0.00035 µM (active). `CC(C)C[C@H](NC(=O)CNC(=O)[C@H](CO)NC(=O)[C@@H]1CCCN1C(=O)[C@@H](N)CC(C)C)C(=O)N[C@@H](CC(C)C)C(=O)N[C@H](C(=O)N1CCC[C@H]1C(=O)N1CCC[C@H]1C(=O)N[C@@H](CCC(N)=O)C(=O)N[C@@H](CO[P+](O)(O)O)C(=O)NCC(=O)O)[C@H](C)O[P+](O)(O)O`: the dissociation constant (Kd) (protein: Skp1-Fbw7, PDB entry 2ovq) was 0.07 µM (active). For the molecule `CC(C)C[C@H](NC(=O)[C@@H]1CCCN1C(=O)[C@@H]1CCCN1C(=O)[C@@H](NC(=O)[C@@H]1CCCN1C(=O)[C@H](CC(C)C)NC(=O)[C@@H](N)CC(C)C)[C@@H](C)O)C(=O)N[C@@H](CO)C(=O)N1CCC[C@H]1C(=O)N[C@@H](CO)C(=O)N[C@@H](CCCNC(N)N)C(=O)N[C@@H](CCCNC(N)N)C(=O)N[C@@H](CO)C(=O)NCC(=O)O` (H-LLPTPPLSPS[Orn(CH(NH2)2)][Orn(CH(NH2)2)]SG-OH), the Kd (protein: Bin1C SH3 domain, PDB entry 1mv0) is 93.3 µM (active).
